In PubChem BioAssay AID1477 (National Center for Advancing Translational Sciences (NCATS), 2009):
The campaign covered roughly 230,000 compounds. Fewer than 10 were called active. Another 3% or so got no clear call; they are omitted. Calls come from the whole dose curve; as a rule, active = well fitted curve in the direction sought with a large enough effect; inconclusive = small, poorly fitted or top-dose-only effect, or effect the other way, or another doubt; inactive = no such curve, though single readings can be large or run the other way. A selection follows.

The compounds below were run against Runt-related transcription factor 1 (Homo sapiens) + Core-binding factor subunit beta (Homo sapiens) (UniProt Q01196+Q13951) (assay: qHTS Assay for Compounds Blocking the Interaction Between CBF-beta and RUNX1 for the Treatment of Acute Myeloid Leukemia). Settings: AlphaScreen CBFb-His/RUNX1-biotin binding, biochemical; series mostly up to 59.8 µM; activity, negative = inhibition: at the top concentration.
Description: NIH Chemical Genomics Center [NCGC]
NIH Molecular Libraries Probe Production centers Network [MLPCN]
Assay Submitter (PI): Paul Liu
Core Binding Factor (CBF) abnormalities are associated with 20-25% of all acute myeloid leukemias (AML), of which 5-10% are further sub classified as acute myelomonocytic leukemia with eosinophilia, also known as M4Eo in the FAB classification scheme. This subtype of leukemia is usually associated with chromosome 16 inversion (p13:q22). Chromosome 16 inversion results in formation of the fusion oncogene CBFB-MYH11, which encodes the fusion protein CBF-beta-SMMHC.
It has been hypothesized that the interference of CBF-beta and RUNX1 binding could have therapeutic implications for patients with CBF mediated leukemias. We developed a CBF-beta and RUNX1 binding assay in AlphaScreenTM format and optimized it for high throughput screening to search for inhibitors. The goal of this project is to screen MLPCN's compound collection (MLSMR) for identifying the inhibitors of the interaction between CBF-beta and RUNX1 proteins as research probes. If these probes work well in the animal models, the ultimate goal of this project is to development a new drug treatment for this disease.
This assay can not be used to assess how apparent inhibitors interfere with protein binding, and whether inhibitors specifically bind to either protein. Disruption of this protein-protein interaction, through any mechanism, is the intended target activity.
NCGC Assay Protocol Summary:
Step, Parameter, Description
(1) Reagent, 3 uL CBFb-His/RUNX1-biotin mix incubated together for 20 minutes at room temperature (30 nM each)
(2) Compound or control, 23 nL compound stock solution
(3) Incubation, 15 minutes at Room temperature
(4) Reagent, 1 uL 50 ng each of beads (Nickel beads and streptavidin beads)
(5) Incubation, 90 minutes at Room temperature
(6) Detection, Excitation=365 nm Emission=440 nm, Envision reader in AlphaScreenTM mode
Keywords: MLSMR, MLPCN, NIH Roadmap, qHTS, NCGC, Core binding factor, CBF, CBF-beta, Acute myeloid leukemia
Note: % of control where 0% means no effect.

Chain of Runt-related transcription factor 1 (Homo sapiens) + Core-binding factor subunit beta (Homo sapiens) (Q01196 whole entry, looked up): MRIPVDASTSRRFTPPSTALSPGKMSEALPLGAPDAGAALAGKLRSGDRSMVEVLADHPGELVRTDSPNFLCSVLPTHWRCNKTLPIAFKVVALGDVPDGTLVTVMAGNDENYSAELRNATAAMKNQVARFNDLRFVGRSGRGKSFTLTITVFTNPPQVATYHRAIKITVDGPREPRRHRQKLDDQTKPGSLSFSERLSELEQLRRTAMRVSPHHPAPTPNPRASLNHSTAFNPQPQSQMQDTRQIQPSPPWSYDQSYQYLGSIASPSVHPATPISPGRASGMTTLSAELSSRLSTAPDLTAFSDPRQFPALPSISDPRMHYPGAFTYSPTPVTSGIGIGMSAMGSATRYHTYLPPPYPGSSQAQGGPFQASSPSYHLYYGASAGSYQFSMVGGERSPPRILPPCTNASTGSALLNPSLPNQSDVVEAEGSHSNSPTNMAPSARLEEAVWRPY
Chain of Runt-related transcription factor 1 (Homo sapiens) + Core-binding factor subunit beta (Homo sapiens) (Q13951 whole entry, looked up): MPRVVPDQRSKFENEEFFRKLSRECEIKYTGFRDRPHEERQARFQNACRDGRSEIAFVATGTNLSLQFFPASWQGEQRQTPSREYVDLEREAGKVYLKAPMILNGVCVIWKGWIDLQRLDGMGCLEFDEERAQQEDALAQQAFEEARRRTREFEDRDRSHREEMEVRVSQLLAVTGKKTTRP

activity, negative = inhibition, inactive:
O=C(c1ccccc1)c1cc(-c2ccccn2)c(N2CCOCC2)s1 14.4%
CC1CN(c2nc(Nc3ccccc3)nc(N)c2[N+](=O)[O-])CC(C)O1 (stereo not drawn) -9.51%
OCCC#Cc1ccc(CN2CCN(Cc3ccsc3)C(CCO)C2)cc1 (stereo not drawn) -9.41%
O=C(O)c1ccc(/C=C2/SC(=S)N(c3cccc(C(F)(F)F)c3)C2=O)cc1 7.05%
COc1ccc2nc(NC(=O)NC3CCCCC3)sc2c1 -3.84%
COc1ccc(Br)cc1C1C2C=CCC(C)C2C(=O)N1Cc1ccccc1 (stereo not drawn) 5.58%
COc1cc(C(=O)NCc2nnc(SCC(=O)Nc3nc4ccc(C)cc4s3)o2)cc(OC)c1OC -20.9%
COCc1cc(=O)[nH]c(-c2ccc(C(F)(F)F)cc2)n1 2.05%
COc1ccc(N2C(=O)/C(=C\c3ccco3)N=C2SCC(N)=O)cc1Cl -24%
COc1ccc(Cl)cc1NC(=O)NC(C)C(C)(C)C (stereo not drawn) 14.5%
CC(C)=CCC[C@]1(C)[C@@H](CC=C(C)C)C[C@@]2(CC=C(C)C)C(=O)[C@]1(C(=O)C(C)C)C(=O)C(CC=C(C)C)=C2O -1.66%
COc1ccc(/C=C/C(=O)Nc2ccc(C)cc2)cc1S(=O)(=O)N1CCOCC1 1.34%
Cc1ccc(CNC(=O)C2(C(F)(F)F)C/C(=C\CCO)CCCO2)o1 (stereo not drawn) 0.93%
C[C@H]1CCC[C@@]2(C)CCCC[C@]12O -0.847%
Oc1ccc(-c2c(-c3ccccc3)nn3c(C(F)(F)F)cc(C(F)(F)F)nc23)cc1 -29%
COc1ccc2oc(-c3cccc(NC(=O)CSc4ccc(Cl)cc4)c3)nc2c1 2.53%
CC[C@H](C)[C@@H](NC(=O)O[C@@H]1C(=O)c2cc(OC)ccc2O[C@H]1c1cccc(OC)c1)C(=O)OC 7.03%
COc1ccc(C2/C=C\CN(C(=O)c3ccc(C)cc3)C(Cc3ccccc3)C(=O)N2Cc2ccc(F)cc2)cc1 (stereo not drawn) -2%
H-EHIPA-OH 4.57%
COC(=O)C(CC(C)C)NS(=O)(=O)c1cc(Br)ccc1Br (stereo not drawn) 8.93%
Cc1ccc(C(=O)N/N=C\c2cc(Br)c(Br)o2)cn1 -16.1%
COc1ccc(C2/C=C\CN(CC(C)C)CC(=O)N2Cc2ccc(F)cc2)cc1 (stereo not drawn)
COc1ccc(C(=O)CSc2nnc(NC(=O)C3CC(=O)N(c4cccc(OC)c4)C3)s2)cc1 (stereo not drawn) 5.76%
COc1ccc(/C=N/NC(=O)Cn2cc(C(F)(F)F)ccc2=O)cc1 8.56%
COC(=O)c1c(NC(=O)CN(c2ccc(C)c(C)c2)S(C)(=O)=O)sc2c1CCCC2 -8.59%
COc1ccc(C(CCN2CCOCC2)c2c(OC)cc(OC)c3c2OC(=O)CC3c2ccc(OC)cc2)cc1 (stereo not drawn) -15.9%
COC(=O)c1nc2n(n1)C(c1ccc([N+](=O)[O-])cc1)C(C(=O)Nc1ccc(Cl)cc1)=C(C)N2 (stereo not drawn) -5.95%
O=C(COC(=O)c1ccc(S(=O)(=O)Nc2ccccc2)cc1)NCC1CCCO1 (stereo not drawn) 10.7%
C=C1CCN(Cc2ccc(OC)cc2)S(=O)(=O)c2ccccc21 13.9%
CC(C)C(NS(=O)(=O)c1ccc(-c2ccc(Br)cc2)cc1)C(=O)O (stereo not drawn) 9.65%
CCCC(O)(CCC)C(=O)NN(C(=O)CCl)c1cccc(C)c1 -3.73%
COc1ccc(C(=O)Nc2ccc(-n3nncc3C(C)(C)C)cc2)cc1 -0.753%
C=CCOC(=O)C(=C)C 2.23%
NCCCCC(N)C(=O)O (stereo not drawn) 4.1%
O=C(Cn1c(COc2ccccc2)nc2ccccc21)Nc1cc(Cl)c(Cl)cc1Cl -4.59%
C/C(=N\NC(=O)CNC(=O)C(c1ccccc1)c1ccccc1)c1ccc(C)cc1 -2.24%
COc1ccc(C(=O)NC2CCN(C(=S)NCCc3ccccc3)CC2)cc1 2.59%
O=C(Nc1cc(C(F)(F)F)ccc1Cl)c1cc2nc3c(c(C(F)(F)F)n2n1)CCCC3 3.04%
Cc1cc(OCCCCOc2ccc(C#N)cc2)ccc1[N+](=O)[O-] 15.6%
Cc1cc2c(cc1C)N(Cc1ccccc1)C1=NCCCN12 -4.11%
CCCc1cc(=O)[nH]c(SCC(=O)N2CCN(S(=O)(=O)c3ccc(C)cc3C)CC2)n1 14.9%
CCOC(=O)c1nn(-c2cccc(C)c2)cc1C(=O)c1ccccc1 -7.37%
COc1ccc(-c2nc3c(c4c2C[C@H](c2ccccc2)OC4)CN(C(=O)c2ccco2)CC3)c(C)c1 5.84% [at 13.1 µM]
COc1ccc(-c2ccc(OC(=O)NC3CCS(=O)(=O)C3)cc2)cc1 (stereo not drawn) 4.1%
COc1ccccc1/C=C/CN1CCC(CO)(Cc2ccccc2)CC1 3.97%
CC(=O)c1c(O)cc2n(c1=O)-c1ccc(Cl)cc1C2(C)C 1.82%
C/C(=C\c1ccccc1)C1NC(=O)c2c(sc3c2CCCC3)N1 (stereo not drawn) -0.931%
Cc1ccc(-n2cc(CN(C)Cc3nccn3C)c(-c3cccc(C)c3)n2)cc1 -15.4%
CC(/C=C/c1ccco1)=N/NC(=O)C1COc2ccccc2O1 (stereo not drawn) -3.74%
CCOc1cccc2c1OC1(CCCCC1)N1N=C(c3cccnc3)CC21 (stereo not drawn) 3.17%
OCCNCCOc1ccc(Cl)c(Cl)c1 -1.31%
Cc1c(CCO)c(=O)[nH]n1C(=O)c1c(F)cccc1F 0.745%
O=C1C[C@@H](c2ccc3ccccc3c2)N1S(=O)(=O)c1ccccc1[N+](=O)[O-] 9.98%
CCOC(=O)Cn1c(=O)sc2cccc(Cl)c21 5.32%
O=C(CC1C(=O)NCCN1Cc1ccc(-c2ccccc2)cc1)NCC1CCOCC1 (stereo not drawn) 1.5%
CCO[C@H]1OC(C(=O)Nc2ccccc2)=C[C@@H](C2CC2)[C@@H]1CCCO 11.9%
Cc1ccc2nc(-c3cccnc3)c(NC3CCCC3)n2c1 -13.5%
CCCCC/C=C\C/C=C\C/C=C\CCCCCCC(N)=O -2.43%
Cc1ccc(C2=NN(C(=O)COc3ncnc4ccccc34)C(c3ccco3)C2)cc1 (stereo not drawn) 9.21%
O=C(Cc1ccc(S(=O)(=O)N2CCCC2)s1)NC1CCCCCC1 -11%
O=C(Nc1ccc(-c2csc(Nc3cccc(C(F)(F)F)c3)n2)cc1)c1cccc(C(F)(F)F)c1 19.3%
CC[C@H](C)[C@H](NC(=O)[C@H](Cc1ccc(O)cc1)NC(=O)[C@@H](NC(=O)[C@H](CCCN=C(N)N)NC(=O)[C@@H](N)CC(=O)O)C(C)C)C(=O)N[C@@H](Cc1cnc[nH]1)C(=O)N1CCC[C@H]1C(=O)N[C@@H](Cc1ccccc1)C(=O)O 26.2%
COc1ccc(CCn2c(NN=C3CCCC3)nc3c2c(=O)[nH]c(=O)n3C)cc1 -24.2%
